Measurements published in PubChem BioAssay AID588342 (National Center for Advancing Translational Sciences (NCATS), 2011).
Among all 360,000 compounds or so, about 25,000 (6.9%) were called active. About 9% were inconclusive and are not listed. Only a selection was taken, and actives are over-represented in it overall. Values without a mark were called inactive. The call rests on the fitted dose curve; in most records, active means well fitted inhibition curve with a large enough effect; inconclusive means small, poorly fitted or top-dose-only effect; inactive means flat fitted curve, though single readings scatter.

molecular target: Luciferin 4-monooxygenase (Photinus pyralis) (UniProt P08659); test: qHTS profiling assay for firefly luciferase inhibitor/activator using purifed enzyme and Km concentrations of substrates (counterscreen for miR-21 project); conditions: purified FLuc, luminescence inhibition; series mostly up to 57.5 µM; activity change, negative = inhibition: at the top concentration; further: nearly all actives have a fitted effect of over 55% in size;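 on activity change, negative = inhibition: plate controls were vehicle for no effect and reference inhibitor for full effect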
Sequence (P08659 whole entry, looked up): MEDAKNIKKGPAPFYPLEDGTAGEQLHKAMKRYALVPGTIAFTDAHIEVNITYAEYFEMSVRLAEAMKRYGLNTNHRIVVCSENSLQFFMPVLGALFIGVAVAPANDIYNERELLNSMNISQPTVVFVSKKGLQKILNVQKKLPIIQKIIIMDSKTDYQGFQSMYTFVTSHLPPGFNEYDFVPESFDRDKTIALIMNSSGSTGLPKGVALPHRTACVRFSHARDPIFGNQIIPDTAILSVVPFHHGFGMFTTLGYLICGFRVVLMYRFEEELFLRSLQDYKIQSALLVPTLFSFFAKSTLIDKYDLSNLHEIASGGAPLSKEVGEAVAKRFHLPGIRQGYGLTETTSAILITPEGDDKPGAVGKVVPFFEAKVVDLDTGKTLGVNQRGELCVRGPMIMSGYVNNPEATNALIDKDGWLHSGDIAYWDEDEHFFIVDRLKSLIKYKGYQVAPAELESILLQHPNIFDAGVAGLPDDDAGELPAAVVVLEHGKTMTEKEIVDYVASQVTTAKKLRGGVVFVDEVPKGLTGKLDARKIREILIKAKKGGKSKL
Procedure, shortened: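 Biochemical qHTS of compounds, final roughly 60 µM downward over six points, against 10 nM purified firefly luciferase using Km concentrations of substrates (10 uM D-luciferin, 10 uM ATP) in Tris acetate pH 7.5 buffer; luminescence output.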
Potency means the concentration at half of the fitted maximal effect.

| SMILES | activity change, negative = inhibition | Potency |
| --- | --- | --- |
| COc1cc(C(=O)N(Cc2ccc(C(C)C)cc2)C2CCS(=O)(=O)C2)cc(OC)c1OC (configuration not stated) | -0.151% | – |
| COc1cccc(OC)c1C(=O)Nc1ccc2c(c1)n(C)c(=O)n2C | 3.13% | – |
| Cc1ccc(N=Cc2c(O)n(-c3nccs3)c(=O)c3ccccc23)c(C)c1 | 6.42% | – |
| O=C(NCCSc1ccccc1)c1ccco1 | – | 23.9 µM (active) |
| Cc1cc(NC(=O)CN2CCCC(C)C2)n(-c2nc3ccccc3s2)n1 (configuration not stated) | -0.742% | – |
| COc1cc(OC)cc(-c2c(-c3cccs3)c3cc(-c4ccc(OC)nc4)ccc3n2C)c1 | -1.73% | – |
| Cc1ccc(OCCCC(=O)Nc2ccc(N3CCOCC3)cc2)cc1 | -2.1% | – |
| CN(C)c1ccnc2sc3c(=O)n(Cc4ccccc4)cnc3c12 | 3.33% | – |
| C=CCNc1ncnc2ccc(Br)cc12 | -1.56% | – |
| COc1cc(/C=N/NC(=O)Nc2ccccc2)ccc1OCCOc1ccccc1C | 3.18% | – |
| COc1ccc(OCc2cc(C(=O)N3CCCC3)no2)c2ccccc12 | – | 9.53 µM (active) |
| COc1ccc(C(=O)NCC(=O)N/N=C/c2cccnc2)cc1 | 2.39% | – |
| CCOC(=O)c1cc2c(=O)n3ccccc3nc2n(CC2CCCO2)c1=NC(=O)c1ccc(C(C)(C)C)cc1 (configuration not stated) | 1.25% | – |
| O=C1OC(C(=O)Nc2cccc(Br)c2)Cc2ccccc21 (configuration not stated) | -0.169% | – |
| COc1cc(Cl)c(C)cc1NC(=O)COC(=O)c1cc(SC)ccc1Cl | 2.75% | – |
| Cc1nnc(SCc2ccc(C(=O)c3ccc(Cl)cc3)o2)n1-c1ccccc1 | – | 15.1 µM (active) |
| O=C(COc1ccccc1Cl)N1CCCCCCC1 | 3.49% | – |
| CCOC(=O)C1CCN(c2ccc(C(=O)O)cc2[N+](=O)[O-])CC1 | 4.31% | – |
| COc1cccc(CNC(=O)Cn2ncn3c(cc4ccccc43)c2=O)c1 | 3.75% | – |
| Cc1cc(C(=O)N/N=C/c2ccc(N3CCOCC3)cc2)c(C)o1 | – | 13.5 µM (active) |
| CC(C)OCCCNC(=O)CNC(=O)c1cccs1 | 0.296% | – |
| COC(=O)CNC(=O)c1cc(-c2ccncc2)nc2ccccc12 | -2.72% | – |
| CCCN(CCC)S(=O)(=O)c1ccc(C(=O)Nc2sc3c(c2C(=O)OC)CCN(CC)C3)cc1 | -4.85% | – |
| Cc1cccc(N2CCN(C(=O)c3oc(=O)c4ccccc4c3-c3ccccc3)CC2)c1C | -0.455% | – |
| COc1ccc(NC(=O)CCN2C(=O)/C(=C/c3ccc4c(c3)OCO4)SC2=S)cc1 | 1.43% | – |
| CC1CN(C(=O)N2CCC(C(=O)NCc3ccco3)CC2)c2cc(Cl)ccc2O1 (configuration not stated) | -0.408% | – |

| SMILES | activity change, negative = inhibition | Potency |
| --- | --- | --- |
| O=C(N/N=C\c1cc2c(cc1Cl)OCO2)c1ccc(Br)s1 | 0.0212% | – |
| Cc1cc(C)nc(NS(=O)(=O)c2ccc(NC(=O)c3cc(=O)c4ccc(C)c(C)c4o3)cc2)n1 | -19.3% | – |
| N#Cc1ccc(C2=CC(=O)C[C@H](c3ccc(Cl)cc3)C2)cc1 | -16.3% | – |
| Cc1ccc(C(=O)N/C(=C/C=C/c2ccccc2)C(=O)NCc2ccco2)cc1 | -6.44% | – |
| CCOc1ccc(C(=O)Nc2cccc(-c3ccc4nncn4n3)c2)cc1 | – | 8.49 µM (active) |
| CCc1nc2ccc(C(=O)N3CCN(c4cc(Cl)ccc4C)CC3)cc2nc1CC | -1.21% | – |
| CCC(=O)NC(=Nc1nc2ccccc2s1)NC(=O)CC | – | 3.79 µM (active) |
| CC(C)(C)c1ccc(C(=O)NCC(c2ccc(Cl)cc2)N2CCOCC2)cc1 (configuration not stated) | -10.9% | – |
| COc1cc(/C=N/Nc2nn3cnnc3c3ccccc23)cc(OC)c1OC | – | 0.953 µM (active) |
| Cc1ccc2cc(/C=N/Nc3ccc(C(=O)O)cc3)c(Cl)nc2c1 | – | 0.151 µM (active) |
| CC(C)C(=O)Nc1ccc(C(=O)NNC(=O)c2cccs2)cc1 | -12.4% | – |
| Cc1nnc(NC(=O)C(c2ccccc2)c2ccccc2)s1 | -1.25% | – |
| CC(C)c1ccc(/C=C/C(=O)NCCCN2CCOCC2)cc1 | – | 21.3 µM (active) |
| Cc1cc(OCc2cc(C(=O)NCc3cc(C(C)C)no3)no2)cc(C)c1Cl | – | 4.78 µM (active) |
| COc1ccccc1N1CCN(C(=O)C(=O)N/N=C/c2ccccc2F)CC1 | 4.07% | – |
| COC(=O)C1[C@H]2SC(C)(C)C(C(=O)OC)N2C(=O)N1Cc1nc2ccccc2s1 (some centres not stated) | -2.91% | – |
| Cc1noc(NS(=O)(=O)c2ccc(NC(=O)C34CCC(CC3)C4)cc2)c1C | 0.134% | – |
| CCN1CCN(CCCNC(=O)c2ccc3c(c2)sc2nc(-c4ccc(OC)cc4)cn23)CC1 | -13.1% | – |
| CCc1cc(CNC(=O)CC2C(=O)NCCN2CC2CCCCC2)on1 (configuration not stated) | 3.31% | – |
| CCCCn1c(SCc2ncc(-c3ccccc3)o2)nc2cc(S(N)(=O)=O)ccc21 | -17.5% | – |
| Cc1ccc(-n2nc(CO)c(C(=O)NCCc3ccccc3)n2)cc1 | -0.322% | – |
| O=C(NCCOc1ccccc1Cl)C(=O)Nc1ccccc1 | -13.2% | – |
| CC(C)Cn1c(-c2ccc(S(=O)(=O)N3CCOCC3)cc2)csc1=Nc1cc(Cl)ccc1Cl | 2.36% | – |
| Cc1cc(C)c(NC(=O)CCc2c(C)nc3c(c(C)nn3C(C)(C)C)c2C)c(C)c1 | 2.9% | – |
| CCOc1ccccc1NC(=O)C1CCCN(S(=O)(=O)c2cn(C)cn2)C1 (configuration not stated) | -5.71% | – |
| Cc1cccc(NC(=O)CN2CCN(CC(=O)NCC3(N4CCCCC4)CCCCC3)CC2)c1C | 6.22% | – |
